Test results: PubChem BioAssay AID485270 (The Scripps Research Institute Molecular Screening Center, 2010)
Hit rate of the full screen: of about 330,000 compounds, about 5,800 (1.8%) were called active. The sample holds actives, similar compounds and a random draw of the others, so the mix is not that of the screen. Rule as the data show it: active = inhibition mostly above about 38% (no sharp cut-off); inactive = mostly below about 40%.

target: Orexin/Hypocretin receptor type 1 (Homo sapiens) (UniProt O43613); assay: antagonists of human orexin 1 receptor (OX1R) (AID 485270); details: OX1R-expressing cells, FRET antagonist read-out; at 6.6 µM; active compounds read high;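 also: 0% = agonist challenge alone and 100% = reference antagonist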
Sequence (O43613 whole entry, looked up): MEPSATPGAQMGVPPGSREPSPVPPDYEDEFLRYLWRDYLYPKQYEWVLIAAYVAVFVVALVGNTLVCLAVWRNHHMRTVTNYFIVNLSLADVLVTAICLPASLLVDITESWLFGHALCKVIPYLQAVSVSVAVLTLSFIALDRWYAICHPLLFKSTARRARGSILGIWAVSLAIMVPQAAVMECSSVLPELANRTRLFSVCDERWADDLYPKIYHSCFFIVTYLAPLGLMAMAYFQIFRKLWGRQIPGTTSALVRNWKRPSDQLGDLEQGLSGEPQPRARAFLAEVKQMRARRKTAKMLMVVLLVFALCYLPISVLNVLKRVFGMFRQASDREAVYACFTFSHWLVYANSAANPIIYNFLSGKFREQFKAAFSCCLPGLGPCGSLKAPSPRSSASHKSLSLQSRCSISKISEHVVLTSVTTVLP

| SMILES | inhibition |
| --- | --- |
| O=C(NCCc1c[nH]c2ccccc12)c1cc2ccccc2oc1=O | 1.13% (inactive) |
| CCCCNC(=O)C(C)N(CCN(C)C)C(=O)CCCCCN1C(=O)NC(c2ccc(Cl)cc2)C(C(=O)OCc2ccccc2)=C1C (stereo not drawn) | 7.69% (inactive) |
| COc1ccc(S(=O)(=O)N(C)C[C@H]2Oc3ccc(NS(=O)(=O)c4cccs4)cc3CC(=O)N([C@H](C)CO)C[C@H]2C)cc1 | 8.61% (inactive) |
| Cc1cc[n+](-c2[nH]c(=O)sc2/C=N/NC(=O)c2ccccc2[O-])cc1C | 67.1% (active) |
| COc1ccc(NC(=O)C2COc3ccccc3O2)cc1 (stereo not drawn) | 3.74% (inactive) |
| CC(C)c1nnc(NC(=O)C2CCCN2S(=O)(=O)c2ccc(Cl)cc2)s1 (stereo not drawn) | 39.3% (inactive) |
| O=C(CCS(=O)(=O)c1cccc2nsnc12)N1CCN(c2ccccc2F)CC1 | 73% (active) |
| CCNC(=O)N(CC)C[C@H]1N[C@@](CC)(C(=O)OC)[C@H]2C(=O)N(Cc3ccccc3)C(=O)[C@@H]12 | -4.57% (inactive) |
| CC(=O)NC(=S)Nc1ccc(NC(=S)NC(=O)c2ccc([N+](=O)[O-])cc2)cc1 | 8.98% (inactive) |
| Cc1ccccc1NCC(=O)N/N=C\c1ccc([N+](=O)[O-])s1 | 20.9% (inactive) |
| O=[N+]([O-])c1cc(C(F)(F)F)ccc1NN=C1CCCC1 | 9.21% (inactive) |
| Cc1ccccc1NC(=O)Cn1c(=O)n(CC2CCCO2)c(=O)c2ccccc21 (stereo not drawn) | 15.6% (inactive) |
| CC(C)N(Cc1ccccc1)C(=O)COC(=O)c1ccccc1SCC(=O)N1CCCC1 | 60.6% (active) |
| COc1cccc(/C=N/Nc2ncc(C(F)(F)F)cc2Cl)c1O | 9.55% (inactive) |
| CC(OC(=O)c1cc2ccccc2[nH]1)C(=O)N(C)c1ccccc1 (stereo not drawn) | 5.48% (inactive) |
| CN[C@H](C(=O)NC[C@H]1O[C@@H](n2cnc3c(N)ncnc32)[C@H](O)[C@@H]1O)[C@@H](C)OCc1ccccc1 | 5.21% (inactive) |
| Cc1c(NC(=O)C(C)OC(=O)c2ccccc2O)c(=O)n(-c2ccccc2)n1C (stereo not drawn) | 5.32% (inactive) |
| COc1ccc(C)cc1NC(=O)CCS(=O)(=O)c1cccc2nonc12 | 48.1% (inactive) |
| Cn1cccc1C(=O)OCC(=O)NCCc1ccccc1 | 5.82% (inactive) |
| O=C1NC[C@@H](c2ccccc2)OC(=O)[C@H](Cc2ccc(F)cc2)CC/C=C/C[C@H]1CC(=O)N(CCO)Cc1ccccc1 | 28.2% (inactive) |

| SMILES | inhibition |
| --- | --- |
| C=CCC[C@@H](Cc1ccc(F)cc1)C(=O)OC[C@H](Cc1c[nH]c2ccccc12)NC(=O)[C@@H](CC=C)CC(=O)N(CCO)Cc1ccccc1 | 7.48% (inactive) |
| CC1CCCCC1NC(=O)CCS(=O)(=O)c1ccc2c(c1)NC(=O)CO2 (stereo not drawn) | -0.2% (inactive) |
| O=C(COC(=O)c1ccc(F)c(S(=O)(=O)N2CCOCC2)c1)NCc1ccc2c(c1)OCO2 | 7.1% (inactive) |
| Cc1cccc(C)c1NC(=O)CCS(=O)(=O)c1cccc2nsnc12 | 70.3% (active) |
| COc1ccc(CCNC(=O)COC(=O)c2cnc(Cl)c(Cl)c2)cc1 | 8.28% (inactive) |
| CC1CCN(c2oc(-c3ccccc3F)nc2C#N)CC1 | 9.88% (inactive) |
| CC(C)CC[n+]1ccn(C2=C([O-])c3ccccc3C(=O)/C2=N\S(=O)(=O)c2ccccc2)c1 | 79.9% (active) |
| COc1cc(Cl)ccc1OCc1cc(C(=O)N2CC[C@@H]3CCCC[C@H]3C2)no1 | -0.82% (inactive) |
| C[C@@H]1CN([C@H](C)CO)C(=O)c2cc(NC(=O)NC3CCCCC3)ccc2O[C@H]1CN(C)S(C)(=O)=O | 0.78% (inactive) |
| CC1Sc2ccc(C(=O)NCc3ccccc3Cl)cc2NC1=O (stereo not drawn) | 1.56% (inactive) |
| COCCn1c(C)cc(C(=O)CN2c3cccc4cccc(c34)S2(=O)=O)c1C | 24.1% (inactive) |
| C=CC[C@@H](CC(=O)NCCO)C(=O)N[C@H](C)COC(=O)[C@@H](CC=C)CC(=O)OC(C)(C)C | 5% (inactive) |
| Cc1sc(NC(=O)C2C3CCC(O3)C2C(=O)O)c(C(=O)OC(C)C)c1-c1ccc(Cl)cc1 (stereo not drawn) | 76% (active) |
| Cc1nn(-c2ccccc2)c(Cl)c1/C=N/NC(=O)c1nn(C)cc1[N+](=O)[O-] | 41.5% (inactive) |
| Cc1ccc(S(=O)(=O)Nc2ccc(F)c(S(=O)(=O)N3CCOCC3)c2)cc1 | 21.7% (inactive) |
| CC(=O)N1CCCc2cc(S(=O)(=O)N3CCCC(C(=O)N4CCN(c5cccc(Cl)c5)CC4)C3)ccc21 (stereo not drawn) | 39.7% (active) |
| COc1ccc(C(=O)NCC(=O)N/N=C/c2ccc([N+](=O)[O-])s2)cc1OC | 44% (inactive) |
| COc1ccc2sc(-c3ccc(S(C)(=O)=O)cc3)c(-c3ccc(C(N)=O)cc3)c2c1 | 8.78% (inactive) |
| Cc1cccc(C(=O)N[C@H](C(=O)NCc2cccs2)C(C)C)c1 | 11.5% (inactive) |
| O=[N+]([O-])c1ccc(N/N=C2/CCCCC2c2ccccn2)c([N+](=O)[O-])c1 (stereo not drawn) | 49.2% (active) |

| SMILES | inhibition |
| --- | --- |
| O=C(Nc1nccs1)C1CCCN1S(=O)(=O)c1cccc2cccnc12 (stereo not drawn) | 47.1% (active) |
| O=C(C1CCCN(S(=O)(=O)c2ccccc2)C1)N1CCN(c2ccc(F)cc2)CC1 (stereo not drawn) | 13.8% (inactive) |
| CNc1ccc([N+](=O)[O-])cc1C(=O)O | 17.5% (inactive) |
| O=C(Cc1ccccc1)NNS(=O)(=O)c1ccc([N+](=O)[O-])cc1 | 42% (inactive) |
| CCCCC[C@@H]1C=C(C(=O)O)[C@H](c2ccc(C#N)cc2)N1S(=O)(=O)c1ccc(C)cc1 | 10.8% (inactive) |
| Oc1ccc(N=Cc2sc3ccccc3c2Cl)cc1 | 36.6% (inactive) |
| CC1CCCCC12NC(=O)N(CC(=O)N1CCN(c3ccccc3)CC1)C2=O (stereo not drawn) | -1.13% (inactive) |
| Cc1cc(C)cc(NC(=O)CSCc2cnn(-c3ccccc3)c2-n2cccc2)c1 | 68.1% (inactive) |
| CNC(=O)CN1C(=O)NC(c2ccccc2)(c2ccccc2)C1=O | 27% (inactive) |
| O=C(CCNC(=O)c1ccccc1)NN=Cc1ccc(Br)o1 | 13.7% (inactive) |
| CCOc1cc(-c2cc(-c3ccc(NC(C)=O)cc3)nc(N)c2C#N)ccc1O | 25.9% (inactive) |
| N#Cc1c(NC(=O)CCCN2C(=O)c3ccccc3C2=O)oc(-c2ccccc2)c1-c1ccccc1 | 48.7% (active) |
| CNC(=O)c1cccc2nc3ccccc3nc12 | 61.4% (active) |
| CC(C)(C)c1cnnn1-c1ccc([N+](=O)[O-])cc1 | 29.6% (inactive) |
| Cn1nnnc1SCC(=O)Nc1nc2ccccc2s1 | 14.3% (inactive) |
| Cc1ccc(S(=O)(=O)N2CCN(c3ncnc4ccccc34)CC2)cc1 | 25.9% (inactive) |
| COC(=O)N/N=C/c1cn(CCCOc2ccc(C)cc2)c2ccccc12 | 13.5% (inactive) |
| CC(C)(C)OC(=O)C[C@H]1C/C=C\C[C@@H](CC(=O)N[C@H](CO)Cc2ccccc2)C(=O)NC[C@@H](c2ccccc2)OC1=O | 8.19% (inactive) |
